Assay outcomes as filed in PubChem BioAssay.
mHTT-CaM PPI inh: mHTT-calmodulin interaction abrogation. P42858. AlphaScreen His-mHTT/GST-CaM binding, luminescence. inhibition, % at 15 µM. 3.6% of 190,000 active
Target sequence (P42858 whole entry, looked up, change not shown): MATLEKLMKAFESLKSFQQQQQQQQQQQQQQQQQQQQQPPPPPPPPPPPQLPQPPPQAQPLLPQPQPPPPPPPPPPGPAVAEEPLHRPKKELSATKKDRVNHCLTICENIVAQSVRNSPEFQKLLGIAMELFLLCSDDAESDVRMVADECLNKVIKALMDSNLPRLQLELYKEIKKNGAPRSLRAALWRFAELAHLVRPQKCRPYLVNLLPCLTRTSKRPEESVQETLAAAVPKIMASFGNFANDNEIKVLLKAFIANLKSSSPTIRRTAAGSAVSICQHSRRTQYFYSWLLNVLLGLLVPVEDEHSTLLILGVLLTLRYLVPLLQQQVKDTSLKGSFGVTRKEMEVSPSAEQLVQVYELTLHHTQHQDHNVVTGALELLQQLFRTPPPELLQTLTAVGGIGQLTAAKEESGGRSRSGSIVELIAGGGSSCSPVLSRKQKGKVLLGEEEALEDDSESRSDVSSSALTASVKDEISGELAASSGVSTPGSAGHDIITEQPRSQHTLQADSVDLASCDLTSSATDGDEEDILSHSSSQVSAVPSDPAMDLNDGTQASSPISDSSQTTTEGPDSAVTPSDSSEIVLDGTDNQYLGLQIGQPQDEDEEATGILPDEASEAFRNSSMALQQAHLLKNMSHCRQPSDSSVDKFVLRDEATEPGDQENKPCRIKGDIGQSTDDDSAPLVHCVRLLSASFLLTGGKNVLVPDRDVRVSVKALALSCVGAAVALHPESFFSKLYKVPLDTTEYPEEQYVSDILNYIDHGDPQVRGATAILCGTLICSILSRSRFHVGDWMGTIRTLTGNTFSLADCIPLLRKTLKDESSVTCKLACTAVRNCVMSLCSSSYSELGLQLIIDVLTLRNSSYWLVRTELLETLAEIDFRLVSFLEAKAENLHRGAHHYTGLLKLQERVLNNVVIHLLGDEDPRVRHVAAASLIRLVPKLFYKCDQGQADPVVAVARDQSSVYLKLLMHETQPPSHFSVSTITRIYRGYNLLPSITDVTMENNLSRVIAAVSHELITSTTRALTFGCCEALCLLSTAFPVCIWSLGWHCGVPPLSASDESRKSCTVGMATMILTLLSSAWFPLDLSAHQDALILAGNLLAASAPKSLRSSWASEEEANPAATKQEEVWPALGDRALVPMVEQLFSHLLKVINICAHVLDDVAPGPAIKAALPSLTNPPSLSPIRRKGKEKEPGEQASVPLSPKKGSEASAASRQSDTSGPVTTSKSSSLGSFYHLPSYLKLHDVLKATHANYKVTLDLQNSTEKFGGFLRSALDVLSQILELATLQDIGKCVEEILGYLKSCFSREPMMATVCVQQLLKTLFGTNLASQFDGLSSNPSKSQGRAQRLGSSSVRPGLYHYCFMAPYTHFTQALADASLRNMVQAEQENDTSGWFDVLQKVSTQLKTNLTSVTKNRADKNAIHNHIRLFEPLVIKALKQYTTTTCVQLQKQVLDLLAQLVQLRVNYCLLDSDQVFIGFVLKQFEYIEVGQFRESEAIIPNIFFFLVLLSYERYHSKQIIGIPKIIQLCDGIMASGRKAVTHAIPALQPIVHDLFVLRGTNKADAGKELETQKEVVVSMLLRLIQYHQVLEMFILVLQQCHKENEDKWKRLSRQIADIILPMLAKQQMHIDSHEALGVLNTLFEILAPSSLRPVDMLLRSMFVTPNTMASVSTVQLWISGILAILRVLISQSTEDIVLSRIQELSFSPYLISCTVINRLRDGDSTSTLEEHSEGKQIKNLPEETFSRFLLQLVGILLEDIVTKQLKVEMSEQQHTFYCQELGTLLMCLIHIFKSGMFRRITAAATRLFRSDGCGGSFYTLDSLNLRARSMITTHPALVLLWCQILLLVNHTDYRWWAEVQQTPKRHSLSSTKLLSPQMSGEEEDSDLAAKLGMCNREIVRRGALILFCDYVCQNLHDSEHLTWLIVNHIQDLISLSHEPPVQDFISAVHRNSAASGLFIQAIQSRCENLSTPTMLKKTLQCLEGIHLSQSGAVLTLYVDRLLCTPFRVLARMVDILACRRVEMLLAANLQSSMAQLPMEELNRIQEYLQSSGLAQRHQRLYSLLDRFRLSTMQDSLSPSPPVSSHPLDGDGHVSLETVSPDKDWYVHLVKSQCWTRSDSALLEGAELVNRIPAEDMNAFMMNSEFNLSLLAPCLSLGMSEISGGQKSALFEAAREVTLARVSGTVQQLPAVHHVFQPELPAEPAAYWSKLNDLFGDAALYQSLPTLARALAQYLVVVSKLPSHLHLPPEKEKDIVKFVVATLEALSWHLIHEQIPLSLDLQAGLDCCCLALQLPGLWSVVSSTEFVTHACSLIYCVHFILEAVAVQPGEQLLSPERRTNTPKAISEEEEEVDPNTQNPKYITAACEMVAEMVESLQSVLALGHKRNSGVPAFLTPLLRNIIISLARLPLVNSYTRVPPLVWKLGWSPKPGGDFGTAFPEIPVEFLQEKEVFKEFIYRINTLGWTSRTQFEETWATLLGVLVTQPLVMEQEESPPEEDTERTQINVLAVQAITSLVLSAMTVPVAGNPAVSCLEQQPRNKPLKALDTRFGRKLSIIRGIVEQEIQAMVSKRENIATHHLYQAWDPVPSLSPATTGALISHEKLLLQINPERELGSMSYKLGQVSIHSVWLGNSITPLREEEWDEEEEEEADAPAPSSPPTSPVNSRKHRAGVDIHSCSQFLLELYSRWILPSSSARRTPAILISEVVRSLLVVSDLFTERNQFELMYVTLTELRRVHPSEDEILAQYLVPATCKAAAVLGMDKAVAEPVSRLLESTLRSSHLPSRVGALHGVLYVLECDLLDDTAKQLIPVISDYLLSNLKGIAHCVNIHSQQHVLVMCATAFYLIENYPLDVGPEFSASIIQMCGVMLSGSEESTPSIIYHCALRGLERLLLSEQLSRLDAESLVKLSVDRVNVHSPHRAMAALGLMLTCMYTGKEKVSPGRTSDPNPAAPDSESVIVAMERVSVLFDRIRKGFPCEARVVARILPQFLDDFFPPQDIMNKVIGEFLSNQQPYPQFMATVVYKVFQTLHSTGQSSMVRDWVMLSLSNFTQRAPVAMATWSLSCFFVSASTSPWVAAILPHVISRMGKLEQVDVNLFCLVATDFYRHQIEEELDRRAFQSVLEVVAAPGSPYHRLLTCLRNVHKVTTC
Pf apPOL inh: Pf-apPOL DNA polymerase inhibition | Recombinant Pf-apPOL, molecular beacon fluorescence, 1.5 h | inhibition, % at 10 µM | 0.25% of 210,000 active | AID 1794808
Hits are given with their value. In the library only some 3.6% were active in any assay of this set; here they are far more common. No stated cut-off is given here; in the data, active means inhibition above about 50%; inactive means the rest.

Results for Cc1ccccc1NC(=O)c1ccc(C(=O)Nc2ccccc2C)cc1 ?
mHTT-CaM PPI inh: inactive; Pf apPOL inh: 61

How did O=c1ccc(-c2cccs2)nn1CCNS(=O)(=O)c1ccc(Cl)s1 do in these assays?
mHTT-CaM PPI inh: inactive; Pf apPOL inh: inactive

What do the screens show for `Oc1ccc(C(c2c[nH]c3ccccc23)c2c[nH]c3ccccc23)cc1O`?
mHTT-CaM PPI inh: inactive; Pf apPOL inh: inactive

What do the screens show for `COc1ccc(CCNc2oc(COc3ccc(OC)cc3)nc2C#N)cc1`?
mHTT-CaM PPI inh: inactive; Pf apPOL inh: inactive

How did CCc1ccc(CNC(=O)c2ccc3[nH]c4c(c3c2)CN(C(C)=O)CC4)cc1 do in these assays?
mHTT-CaM PPI inh: inactive; Pf apPOL inh: inactive

Results for COc1ccc(Cl)cc1NC(=O)c1nn(-c2ccccc2OC)c(=O)c2ccccc12 ?
mHTT-CaM PPI inh: inactive; Pf apPOL inh: inactive

How did O=[N+]([O-])c1ccc(S(=O)(=O)N2CCN(Cc3ccc(Br)cc3)CC2)cc1 do in these assays?
mHTT-CaM PPI inh: inactive; Pf apPOL inh: inactive

Results for CCCCC[C@@H](C)N1C[C@@H](COCc2ccccc2)Oc2cc(N3CCC[C@H]3C(N)=O)ccc2S1(=O)=O ?
mHTT-CaM PPI inh: inactive; Pf apPOL inh: inactive

Results for CCN(CC)CCNC(=O)CN1C(=O)/C(=C/c2cccc(Cl)c2)Sc2ccccc21 ?
mHTT-CaM PPI inh: inactive; Pf apPOL inh: inactive

What do the screens show for `O=C(O)c1cccc2c1NC(c1ccc(Br)cc1)C1CC=CC21` (centres undefined)?
mHTT-CaM PPI inh: 66; Pf apPOL inh: inactive

How did COc1ccc(OC)c(C2N(c3ccc(Cl)cc3)C(=O)C3CCCN32)c1 (centres undefined) do in these assays?
mHTT-CaM PPI inh: 73.0; Pf apPOL inh: inactive

How did Cn1nc(-c2nc(C3CC3)no2)c2c1CCN(C(=O)Nc1ccc(Cl)cc1)C2 do in these assays?
mHTT-CaM PPI inh: 63; Pf apPOL inh: inactive

Results for Cc1cccc(NC(=O)N2CCCC2c2nc(-c3ccccc3C)no2)c1 (centres undefined) ?
mHTT-CaM PPI inh: inactive; Pf apPOL inh: inactive

Results for Cc1ccc(/C=C(\C#N)c2nc3ccc(C)cc3[nH]2)cc1 ?
mHTT-CaM PPI inh: inactive; Pf apPOL inh: inactive

How did COc1cc(C(O)CO)ccc1O (centres undefined) do in these assays?
Pf apPOL inh: inactive

Results for CSc1nc2ccc3nc(NC(=O)c4cc(C)no4)sc3c2s1 ?
mHTT-CaM PPI inh: inactive; Pf apPOL inh: inactive

How did CC1(C(=O)NCc2ccccc2)CCC(=O)N1Cc1ccco1 (centres undefined) do in these assays?
mHTT-CaM PPI inh: inactive; Pf apPOL inh: inactive

What do the screens show for `COc1ccc(/C=C2N=C(/C=C/c3ccccc3OC)OC/2=O)c(OC)c1`?
mHTT-CaM PPI inh: inactive; Pf apPOL inh: inactive

How did O=S(=O)(NCc1ccccc1)c1ccc2c(c1)-c1oncc1CO2 do in these assays?
mHTT-CaM PPI inh: inactive; Pf apPOL inh: inactive

What do the screens show for `CC(O)CNc1c([N+](=O)[O-])c(=O)n(C)c2ccccc12` (centres undefined)?
mHTT-CaM PPI inh: inactive; Pf apPOL inh: 70.1

How did CCOCCCN1CC(C(=O)NCc2cccnc2)CC1=O (centres undefined) do in these assays?
mHTT-CaM PPI inh: inactive; Pf apPOL inh: inactive

What do the screens show for `O=C(CSc1nnc(-c2ccco2)c(-c2ccco2)n1)Nc1ccccc1[N+](=O)[O-]`?
mHTT-CaM PPI inh: 74.0; Pf apPOL inh: inactive

Results for Cc1ccnc2c1ccc1cccnc12 ?
mHTT-CaM PPI inh: 100

How did Cn1ncc(C(=O)NC2CCCCC2)c1-n1cccc1 do in these assays?
Pf apPOL inh: inactive

Results for CCN1CCN(CC(=O)N2N=C(c3ccc(C)c(C)c3)CC2c2cccn2C)CC1 (centres undefined) ?
mHTT-CaM PPI inh: 99; Pf apPOL inh: inactive

Results for CC(=O)Nc1ccc(C(=O)N2CCN(C(=O)C3CC3c3cccs3)CC2)cc1 (centres undefined) ?
mHTT-CaM PPI inh: inactive; Pf apPOL inh: inactive

How did CC(C)c1nc(N2CCCC2=O)sc1C(=O)N1CCN(c2ccc(F)cc2)CC1 do in these assays?
mHTT-CaM PPI inh: inactive; Pf apPOL inh: inactive

Results for Cc1cc(F)ccc1NC(=O)Cc1nc(-c2ccccn2)n[nH]1 ?
mHTT-CaM PPI inh: 99; Pf apPOL inh: inactive

Results for O=C1OC(c2ccc(Cl)cc2)=C/C1=C\c1ccco1 ?
mHTT-CaM PPI inh: inactive; Pf apPOL inh: inactive

What do the screens show for `O=Cc1[nH]c2ccccc2c1Nc1ccc([N+](=O)[O-])cc1`?
mHTT-CaM PPI inh: 100; Pf apPOL inh: inactive

What do the screens show for `COCCNC(=O)c1ccc2nc(-c3ccco3)c(-c3ccco3)nc2c1`?
mHTT-CaM PPI inh: 59; Pf apPOL inh: inactive

Results for Cc1cccc(NS(=O)(=O)c2ccc(C)c([N+](=O)[O-])c2)n1 ?
mHTT-CaM PPI inh: inactive; Pf apPOL inh: inactive

What do the screens show for `O=C1C2C3c4ccccc4C(c4ccccc43)C2C(=O)N1Cc1ccc(F)cc1` (centres undefined)?
mHTT-CaM PPI inh: inactive; Pf apPOL inh: inactive

What do the screens show for `O=C(NCc1ccc2c(c1)OCO2)C1CCN(c2cn[nH]c(=O)c2)CC1`?
mHTT-CaM PPI inh: inactive; Pf apPOL inh: inactive

What do the screens show for `COc1cc2c(cc1OC)C(COc1ccc(F)cc1)N(C(=O)c1ccccc1OC)CC2` (centres undefined)?
mHTT-CaM PPI inh: 81.0; Pf apPOL inh: inactive

Results for O=C1CSC(c2ccc([N+](=O)[O-])cc2)N1c1ccc(F)c(Cl)c1 (centres undefined) ?
mHTT-CaM PPI inh: inactive; Pf apPOL inh: inactive

Results for Cc1nn(-c2ccccc2)c2nc(N3CCC(NC(=O)c4ccccc4)CC3)sc12 ?
mHTT-CaM PPI inh: inactive; Pf apPOL inh: inactive

How did Cc1nnc(NC(=O)c2ccc(S(=O)(=O)N(CC(C)C)CC(C)C)cc2)o1 do in these assays?
mHTT-CaM PPI inh: 51; Pf apPOL inh: inactive

What do the screens show for `Cc1cc(NS(=O)(=O)c2ccc(N/C=C/C(=O)c3cccs3)cc2)nc(C)n1`?
mHTT-CaM PPI inh: inactive; Pf apPOL inh: inactive

How did O=C(Nc1ccc(Cl)cc1)N1CCCC1c1ccccc1F (centres undefined) do in these assays?
mHTT-CaM PPI inh: inactive; Pf apPOL inh: inactive

Results for O=C1NC(c2ccccn2)Nc2sc3c(c21)CCC3 (centres undefined) ?
mHTT-CaM PPI inh: 69.0; Pf apPOL inh: inactive

How did COc1cc(OC)cc(N2CCN(C(=O)Cc3ccccc3)C(C)C2=O)c1 (centres undefined) do in these assays?
mHTT-CaM PPI inh: inactive; Pf apPOL inh: inactive

What do the screens show for `CN(C)C=Cc1ccnc(-c2cc(C=CN(C)C)ccn2)c1`?
Pf apPOL inh: 66

How did Cc1cccc(N=Cc2cc3c(cc2[N+](=O)[O-])OCO3)c1C do in these assays?
mHTT-CaM PPI inh: 89; Pf apPOL inh: inactive

What do the screens show for `Cc1nc2c(C(=O)NCc3ccccc3)cnn2c(C)c1Cc1ccccc1F`?
mHTT-CaM PPI inh: inactive; Pf apPOL inh: inactive

Results for CCCCC[C@H](C)N1C[C@H](COCc2ccccc2)Oc2cc(N3CCC[C@@H]3CO)ccc2S1(=O)=O ?
mHTT-CaM PPI inh: inactive; Pf apPOL inh: inactive

How did NNC(=O)CNC(=O)c1ccccc1 do in these assays?
mHTT-CaM PPI inh: inactive; Pf apPOL inh: 62
